Results filed as inconclusive are left out. Where a call stands in place of a potency, no number is given. Activity calls are given as the source filed them. Calls come from the whole dose curve; as a rule, active = well fitted inhibition curve with a large enough effect; inconclusive = small, poorly fitted or top-dose-only effect; inactive = flat fitted curve, though single readings scatter.
Potency is the fitted concentration of half-maximal effect.

The assay deals with AA1029. Briefly: qHTS profiling for inhibitors of Plasmodium falciparum proliferation (AID 504749). Note: nearly all actives have a fitted effect of over 60% in size. Particulars: P. falciparum in erythrocytes, SYBR Green DNA, 72 h; series mostly up to 28.7 µM. In outline:
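Three-day growth assay of blood-stage parasites in erythrocytes (0.3% parasitemia, 2.5% hematocrit) at 37 C, 5% CO2, quantified by SYBR Green DNA staining after overnight detergent lysis.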
For orientation: qHTS replaces the single test concentration by a dilution series.
`CN1CCc2cccc3c2[C@H]1Cc1ccc(O)c(O)c1-3`: the Potency was 8.91 µM (active).

Take `CCCN(CCc1cccs1)[C@H]1CCc2c(O)cccc2C1`: the Potency is 5.01 µM (active). The result for `CC(C)(Cc1c[nH]c2ccccc12)NCC(O)COc1ccccc1C#N` (centres undefined) reads 8.91 µM (active); that for `CC1=C(C(=O)O)N2C(=O)[C@@H](NC(=O)[C@H](N)c3ccccc3)[C@H]2SC1`, “inactive”. As to `COc1ccc(C(=O)c2ccccc2O)c(O)c1`, the Potency entry was “inactive”.

In the case of `COc1cc(N)c(Cl)cc1C(=O)NC1CCN(Cc2ccccc2)CC1`, the Potency result is “inactive”. To `CC(=O)O[C@]1(C(C)=O)CC[C@H]2[C@@H]3C=C(Cl)C4=CC(=O)CC[C@]4(C)[C@H]3CC[C@@]21C` belongs 11.2 µM (active); to `CC(C)(C)CC(C)(C)c1ccc(O)c(-n2nc3ccccc3n2)c1`, 12.6 µM (active). Consider `C[N+]1(C)CCC(=C(c2ccccc2)c2ccccc2)CC1`, for which the Potency entry is “inactive”.

Regarding `CC[N+](C)(CC)CCOC(=O)C(O)(c1ccccc1)C1CCCCC1` (centres undefined), the Potency result was “inactive”. To `CCNC(=O)/C=C/c1cccc(Br)c1` belongs “inactive”; to `CCCCCCCCCCCCOCCOCCOCCOCCOCCOCCOCCOCCOCCO`, “inactive”; to `CN(CCCN1c2ccccc2CCc2ccccc21)CC(=O)c1ccc(Cl)cc1`, 7.94 µM (active).

Consider `Oc1ccc(Cl)cc1Cc1cc(Cl)ccc1O`, for which the Potency is 10 µM (active).

The record behind these values is PubChem BioAssay (NCATS).
